Laboratory results reported in PubChem BioAssay (NCI).
The panel holds about 79,000 compounds, 15% with a hit somewhere; the sample as a whole holds those more often. A number with no mark means an inactive call. Cut-off read from the data, not from the text of the source: active = growth inhibition above about 70%; inactive = the rest.

Assay: NCI Yeast Anticancer Drug Screen. Data for the cln2 rad14 strain (AID 165);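 note: 0% = growth equal to vehicle treated cultures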
Conditions: S. cerevisiae cln2 rad14 strain, at 50.0 µM, stronger effect = higher value
In short: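 Growth inhibition, relative to vehicle-treated controls, is the read-out. The test organism is a yeast strain with defined genetic alterations, cln2 rad14.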

Going from `CC(NC1=CC(=O)c2cccnc2C1=O)C(O)c1ccccc1` (stereo not given) to `Cc1cc2c3ccccc3n(C)c2c2c1C(=O)c1ccccc1C2=O`, the growth inhibition falls from 27.5% to 5.45%.

Going from `CC(Oc1ccccc1)C(O)(c1ccc(N(C)C)cc1)c1ccc(N(C)C)cc1` (stereo not given) to `COC(=O)NC1=Nc2ccccc2N(C(=O)Oc2ccccc2)S1`, the growth inhibition rises from 8.15% to 23.6%.

First: O=C(NNC(=O)c1ccc2ccccc2c1)c1ccc(Cl)c(Cl)c1
Second: COc1c(NC(=O)c2ccc(C(=O)Nc3cccc([N+](=O)[O-])c3OC)cc2)cccc1[N+](=O)[O-]
The growth inhibition of the first is higher: 17.1% for the first, -20.6% for the second.

First: COc1nc(NC2OC(CO)C(O)C(O)C2O)c(/C=N/O)c(=O)n1C (stereo not given)
Second: Cc1cn(C2CC(O)C(CO)C2C)c(=O)[nH]c1=O (stereo not given)
The growth inhibition of the first is higher: 6.8% for the first, 5.4% for the second.

Going from `COCCCNC(=O)C1C(=O)C(=O)N(CCCOC)C1=O` (stereo not given) to `COC(=O)c1cc(=O)n(C)[nH]1`, the growth inhibition falls from 13.2% to -58.2%.

Compared with `O=C(N=Nc1c(O)[nH]c2c(Cl)cc(Cl)cc12)C(=O)Nc1cccc(C(F)(F)F)c1`, `O=C(Nc1ccc(F)cc1)c1cc2c(cc1Cl)Sc1nccn1S2(=O)=O` is higher in growth inhibition: 13.8% for the first, 16.9% for the second.

Going from `CC(=O)CC(O)(C(F)(F)Cl)C(F)(Cl)Cl` (stereo not given) to `O=C(Cl)c1c(F)c(F)c(F)c(F)c1F`, the growth inhibition rises from 0.2% to 19.4%.

First: Cc1ccc(N=Cc2ccc(C(N)=S)cc2)cc1
Second: COc1ccc(/C=C2\N=C(c3ccc([N+](=O)[O-])cc3)OC2=O)cc1Br
The growth inhibition of the first is lower: -17.4% for the first, 23.4% for the second.

First: O=C(O)C1CCCN1Cc1ccc2c(c1)OCO2 (stereo not given)
Second: COc1ccc(C(CC(=O)O)c2cc3c(cc2OC)OCO3)cc1 (stereo not given)
The growth inhibition of the first is lower: -3.5% for the first, 0.25% for the second.

Going from `C[N+](C)(C)c1cc[c]([Sn]([c]2ccc([N+](C)(C)C)cc2)([c]2ccc([N+](C)(C)C)cc2)[c]2ccc([N+](C)(C)C)cc2)cc1` to `CCN(CC)Cc1cc(N=Nc2ccc(-c3ccc(N)c(OC)c3)cc2OC)c2ccccc2c1O`, the growth inhibition rises from 6.65% to 19.8%.

Compared with `CCCCOc1cc(C(=O)O)ccc1[N+](=O)[O-]`, `CC(C)CC(NC(=O)c1cc([N+](=O)[O-])cc([N+](=O)[O-])c1)C(=O)O` (stereo not given) is higher in growth inhibition: -5.75% for the first, 8.5% for the second.

Compared with `O=C(O)C(Cc1ccccc1)NS(=O)(=O)Cc1ccccc1` (stereo not given), `O=C(c1ccccc1)c1cc[n+]([O-])cc1` is lower in growth inhibition: -4.9% for the first, -16.9% for the second.

Going from `CC(=O)OC1CCC2(C)C(=CCC3C2CCC2(C)/C(=N\NS(=O)(=O)c4ccc(C)cc4)CCC32)C1` (stereo not given) to `C=C1CC2(CCC3C4CC=C5CC(O)CCC5(C)C4CCC32C)OC1=O` (stereo not given), the growth inhibition rises from -2.05% to 46.3%.

Going from `CCN(CC)CCC(=O)O` to `CC(C)(CCC(=O)O)CCC(=O)O`, the growth inhibition falls from 5.95% to -6.05%.

Going from `CS(=O)(=O)N1CC(CCl)c2ccc(NO)cc21` (stereo not given) to `C[C@H]1C[C@](C)(CO)Oc2oc3ccccc3c(=O)c21`, the growth inhibition falls from 17.3% to 4.75%.

Compared with `CCSCC(C)C(=O)OC` (stereo not given), `C#CC(C)(CC)OC(C)=O` (stereo not given) is lower in growth inhibition: 23.6% for the first, -23% for the second.

First: C[OH2+].[Cl][Cu+].[Cl][Cu+].[NH-]CCC([OH2+])CC[NH-]
Second: CCOC(=O)/C(C#N)=C/Nc1[nH]c(=O)c(C#N)c(-c2ccc(Cl)cc2)c1SC
The growth inhibition of the first is lower: -57.5% for the first, -9.2% for the second.

First: COc1cc(/C=C/C=C2\CCC/C(=C\C=C\c3ccc(O)c(OC)c3)C2=O)ccc1O
Second: O=C1NC(=O)C(=CN2C(=O)/C(=C/c3ccc(O)cc3)SC2=S)C(=O)N1
The growth inhibition of the first is higher: 19.3% for the first, 9.15% for the second.

Compared with `CCC1(C(=O)O)NC(=O)NC1=O` (stereo not given), `CC(=O)Oc1cccc2c1C(=O)C1CC(O)C3(C=O)OC(C)(C)OC2(C)C13` (stereo not given) is higher in growth inhibition: -8.95% for the first, 4.7% for the second.

Compared with `Nc1nc(Cc2ccccc2)cs1`, `O=[N+]([O-])c1cc([N+](=O)[O-])c(/C=C/c2ccccc2Cl)cc1/C=C/c1ccccc1Cl` is lower in growth inhibition: 7.5% for the first, -19.6% for the second.
